From PubChem BioAssay (NCI)
The panel holds about 83,000 compounds, 20% with a hit somewhere; the sample as a whole holds those more often.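 Assay: single dose, 48 h. Readout: percent growth (0 = no net growth; negative = cell death). Active: <10.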 Unmarked numbers belong to inactive results. Activity calls are given as the source filed them.

How the values were obtained:
Assay in all cases: NCI-60 one-dose screen, 48 h (100 = growth as untreated, 0 = no growth, -100 = all killed)
Conditions in all cases: 10 µM unless noted
[1] = system: NCI-H23 lung
[2] = system: NCI-H226 lung
[3] = system: NCI-H322M lung
[4] = system: HOP-62 NSCLC
[5] = system: NCI-H460 lung
[6] = system: HOP-92 NSCLC
[7] = system: NCI-H522 lung
[8] = system: A549/ATCC NSCLC
[9] = system: 786-0 renal
[10] = system: COLO 205 colon
[11] = system: DU-145 prostate
[12] = system: K-562 leukemia
[13] = system: MALME-3M melanoma
[14] = system: MDA-MB-231 breast
[15] = system: RXF 393 renal
[16] = system: SF-268 CNS
[17] = system: SF-295 CNS
[18] = system: SF-539 CNS
[19] = system: UACC-257 melanoma
[20] = system: M14 melanoma

Row | Structure (SMILES) | growth [1] | growth [2] | growth [3] | growth [4] | growth [5] | growth [6] | growth [7] | growth [8] | growth [9] | growth [10] | growth [11] | growth [12] | growth [13] | growth [14] | growth [15] | growth [16] | growth [17] | growth [18] | growth [19] | growth [20]
1 | CC1(C)O[C@H]2OC3CCC(=O)CC3(O)[C@H]2O1 (stereo not given in full) | 99.2% | 102% | 101% | 95.8% | 101% | 79.8% | 92.4% | 95.9% | 99.5% | 105% | 107% | 94.8% | 104% | 113% | 104% | 99.3% | 110% | 105% | 96.5% | 99.9%
2 | O=C(/C=C/C12c3ccccc3C(c3ccccc31)C1C(=O)NC(=O)C12)c1ccccn1 (stereo not given) | -8.66% (active) | 48.5% | -4.26% (active) | -22.7% (active) | -18.5% (active) | -12.4% (active) | 7.45% (active) | 6.07% (active) | 1.59% (active) | -50.5% (active) | 15.3% | 8.81% (active) | 19.1% | 16.4% | -46.3% (active) | 24.1% | 16% | -7.59% (active) | 33.8% | -15.4% (active)
3 | C=CCn1c(SCC(=O)Nc2ccc(C(=O)/C=C/c3ccc(OC)cc3)cc2)nnc1-c1ccccc1 | 94.2% | 90.3% | 89% | 91.6% | 103% | 86% | 80.7% | 83% | 73.3% | 101% | 93.8% | 91.5% | 88.2% | 76.2% | 115% | 80.9% | 90.4% | 98.2% | 104% | 81.5%
4 | CCCCCCCCn1ccc2cc(NC(=O)Cn3cc(CN4CCOCC4)nn3)ccc21 | 106% | 92.3% | 96.8% | 113% | 101% | 70.4% | 90.4% | 98.3% | 90.6% | 109% | 106% | 89.1% | 100% | 90.5% | 91.9% | 106% | 90.1% | 104% | 104% | 91%
5 | CCOC(=O)Cn1c(=O)c2c3ccccc3n(C)c2n2nnc(-c3ccccc3)c12 | 84.8% | 76.9% | 120% | 106% | 101% | 41.1% | 86.1% | 159% | 98% | 116% | 91.8% | 32.8% | 93.5% | 79.7% | 119% | 91% | 115% | 91.1% | 109% | 88.1%
6 | CCCNc1nc2ccccc2c2c(=O)c3cccc(Cl)c3sc12 | 74.1% | 84.9% | 89.6% | 88.3% | 78.7% | 89.5% | 82.3% | 94% | 110% | 94.7% | 98.2% | 86% | 81.9% | 105% | 98.5% | 101% | 98.8% | 110% | 107% | 101%
7 | COc1ccc(/C(C)=C(\c2ccc(OCCN3CCCCCC3)cc2)c2ccc(OC(=O)c3ccccc3)cc2)cc1 | 52.2% | 75.3% | 80.5% | 75.7% | 10.2% | 54.4% | 68.3% | 41.1% | 27.5% | 12.4% | 71.8% | 1.82% (active) | 22.7% | 52.6% | 16.4% | 44.4% | 20.6% | 45.2% | -15.5% (active) | -39% (active)
8 | COc1ccc(C2=C/C(=C\c3ccc(Cl)cc3)C(=O)N2/N=C/c2ccc(Cl)cc2)cc1 | 103% | 93.1% | 89.7% | 97.8% | 106% | 72.8% | 73.9% | 80.7% | 103% | 96.9% | 105% | 89.2% | 96.4% | 88.8% | 99.3% | 92.6% | 100% | 101% | 88.7% | 100%
9 | CCCCn1sc(=O)n(Cc2ccc(CNC(=O)OCc3ccc4c(Br)cc(Br)c(O)c4n3)cc2)c1=O | 36.1% | 31.6% | 46% | 27.1% | 4.44% (active) | 37.8% | -7.12% (active) | 18.9% | 92.2% | 114% | 6.37% (active) | 12.8% | 61.1% | 38.6% | 15.9% | 33.9% | 13.7% | -14% (active) | 48.4% | 10.4%
10 | CC(C)(C)C(=O)/C=C/c1ccc([N+](=O)[O-])cc1 | 85.7% | 69.6% | 103% | 103% | 97.9% | 67.5% | 40% | 66.8% | 97.5% | 82.5% | 80.2% | 13.3% | 103% | 81.2% | 93.7% | 90.1% | 93.3% | 86.9% | 50% | 70.9%
11 | O=C(Cn1nnc([N+](=O)[O-])n1)c1ccccc1 | 96.5% | 112% | 101% | 94.8% | 93.2% | 63.6% | 86.9% | 87% | 102% | 100% | 99.4% | 83.3% | 92.7% | 71.5% | 91.8% | 83.1% | 58% | 93.3% | 90.9% | 71.5%
12 | Nc1nc(C(=O)N/N=C/c2ccc(N3CCOCC3)cc2)nn1-c1ccc(S(N)(=O)=O)cc1 | 100% | 96.7% | 106% | 103% | 110% | 97.7% | 101% | 100% | 95.7% | 120% | 105% | 94% | 107% | 115% | 108% | 99% | 104% | 105% | 107% | 103%
13 | COP(=O)(OC)c1nnn(-c2cccc([N+](=O)[O-])c2)c1C | 107% | 120% | 114% | 110% | 104% | 119% | 90.3% | 111% | 103% | 122% | 111% | 102% | 105% | 113% | 118% | 98.2% | 111% | 93.3% | 105% | 104%
14 | COc1ccc(C2CC(c3ccc4c(c3)OCO4)=Nc3c(N)ncnc3N2)cc1 (stereo not given) | 107% | 100% | 95.4% | 88.6% | 111% | 62.4% | 108% | 104% | 102% | 100% | 141% | 99.6% | 106% | 90.1% | 84.3% | 93.3% | 168% | 110% | 107% | 105%
15 | CCOC(=O)c1ccc2c(c1)c1c(C)c3ccncc3c(C)c1n2C | -26.4% (active) | -37.1% (active) | 18.1% | -16.1% (active) | -5.22% (active) | 1.34% (active) | -52.6% (active) | 8.4% (active) | 16.7% | -44.7% (active) | 2.93% (active) | 7.07% (active) | -40.9% (active) | 2.92% (active) | -62.3% (active) | -7.28% (active) | 1.65% (active) | -0.581% (active) | -25.9% (active) | -57.2% (active)
